# High-throughput results as filed in PubChem.
# Only a sample is shown.
# aSyn UTR act: Activators via SNCA 5'UTR binding, MLPCN. AID 1814, 2009. 7.1% of 300,000 active. alpha-synuclein 5'UTR reporter, activators screen. activity score, % (tested at 7.5 µM), hits read low; in the data active = activity score below about -60%
# The depositor's hits bear a star.
SMILES,aSyn UTR act
Cc1c(C(=O)Nc2ccc(Cl)cn2)oc2ccccc12,-91*
COc1ccc2cc[nH]c2c1,71
O=C1C(=O)c2c(C(=O)c3ccccc3)coc2-c2ccccc21,-105*
O=C(c1cccs1)N1CCN(c2nc3c(F)cc(F)cc3s2)CC1,-78*
COc1ccc(Nc2cc(C)c3c(O)cccc3n2)cc1,-140*
CCSc1nc2ccccc2n1C(=O)/C=C\c1ccc(OC)c(OC)c1,-112*
CCC1CCCCN1CCCNC(=O)c1ccc2nc(N3CCCCC3)sc2c1 (stereo not drawn),-280*
O=C1S/C(=C\c2cccs2)C(=O)N1c1ccc(O)cc1,-133*
Cc1ccc(NC(=O)Nc2ccc(Cl)cn2)cc1,-147*
O=C(Nc1nccs1)c1ccc([N+](=O)[O-])cc1,-75*
CCN(CC)c1ccc(NC(=S)NC(=O)c2cccs2)cc1,-156*
CCc1ccc(S(=O)(=O)/N=C2\C=C(Nc3ccc(O)cc3)C(=O)c3ccccc32)cc1,101
COc1ccc(-c2cc(C(=O)NC(C)C)no2)cc1,-71*
COc1cc(C(=S)N2CCCC2)ccc1OCc1ccccc1,-67*
Cc1c(CCC(=O)N[C@@H](C)C(=O)O)c(=O)oc2cc3oc4c(c3cc12)CCCC4,71
O=C(N/N=C1/CC2C=CCC12)c1cccs1 (stereo not drawn),-75*
Cc1ccc(-c2nc(C#N)c(NCc3ccco3)o2)cc1,-145*
Cc1ccc(C(NC(=O)NCCCN2CCOCC2)=C(Cl)Cl)cc1F,-70*
CN(Cc1ccccc1)C(=O)c1ccc([N+](=O)[O-])o1,-84*
COc1ccc2oc(=O)c(-c3csc(Nc4cccc(O)c4)n3)cc2c1,-76*
c1ccc(CCSc2ncnc3nc[nH]c23)cc1,-75*
CC(=O)Nc1cccc(C(=O)/C=C/c2ccc(F)cc2)c1,-103*
Cc1ccc(/C(N)=N/OC(=O)c2cccc(F)c2)cc1,-262*
COc1ccccc1/C=N/Nc1nccnc1Cl,-98*
N/C(=N\OC(=O)c1ccccc1[N+](=O)[O-])c1ccccn1,-104*
SMILES,aSyn UTR act
c1ccc(-c2csc(Nc3cccnc3)n2)nc1,-218*
Cn1c(O)c(N=NC(=O)c2ccccc2O)c2ccccc21,-103*
O=C(Nc1ccc2c(c1)OCCO2)c1cccc(C(=O)Nc2ccc3c(c2)OCCO3)c1,-148*
COc1ccc(/C=N/NC(=O)COc2ccccc2-c2ccccc2)cc1,70
O=C(Nc1ccccc1F)c1ccc(-c2cccc([N+](=O)[O-])c2)o1,-141*
CCn1ncc(Br)c1C(=O)Nc1cc(C)cc(C)c1,-71*
O=C(Nc1cccc(Cl)c1)Nc1cccc(Cl)c1,-137*
Cc1nc(NC(=S)Nc2ccccc2)sc1C,-166*
O=C(Nc1nnc(C2CC2)s1)C1Cc2ccccc2CN1S(=O)(=O)c1cccs1 (stereo not drawn),-66*
CC[n+]1c(/C=C/N(C)c2ccccc2)n(-c2ccccc2)c2ccc(-c3nc4ccccc4s3)cc21,120
O=C(NCCc1c[nH]c2ccccc12)c1cnccn1,-80*
Cc1[nH]n(C(N)=S)c(=O)c1N=Nc1cccc(C(F)(F)F)c1,-165*
CCOc1ccc(/C=C/C(=O)c2c(O)cc(C)oc2=O)cc1,-182*
CCC/C(=N\NC(=O)c1csc(C)c1C)c1cccs1,-109*
Cc1ccnc(Nc2nc(-c3ccc(Cl)cc3)cs2)c1,-163*
COc1ccc(/C=N/NC(=O)c2sccc2C)c2ccccc12,-110*
O=c1c2ccccc2sc2ccc(Cl)cc12,-106*
c1ccc(-c2cc(-c3ccccc3)on2)cc1,-152*
CN(C)c1ccc(C2C3CCCc4ccccc4C3=NN2C)cc1 (stereo not drawn),-134*
O=C(CSC(=S)N1CCOCC1)Nc1nc(=O)c2ccccc2s1,-85*
CCOC(=O)c1sc(NC(=O)c2cccc(S(=O)(=O)N3c4ccccc4CC3C)c2)cc1C (stereo not drawn),80
COc1ccnc(CSC(N)=Nc2cccc(C(F)(F)F)c2)c1,-81*
NNC(=O)c1cccc(COc2ccccc2Br)c1,-72*
Oc1ccc(CN2CCc3ccccc3C2)c2cccnc12,103
O=C(c1ccccc1)c1cc2ccccc2o1,-149*
SMILES,aSyn UTR act
C/C(=N/NC(=O)c1ccco1)c1ccc(NC(=O)c2ccc(Br)o2)cc1,-82*
CC1CCN(C(=O)CCN2C(=O)/C(=C/c3cccs3)SC2=S)CC1,-75*
Cc1ccc(N=Nc2[nH]c3ccccc3c2O)cc1,-80*
Cc1sc2nc3ccc(N4CCCCC4)nn3c(=O)c2c1C,-181*
Fc1cccc(/C=N/N=C/c2cccc(F)c2)c1,-62*
O=c1c2ccccc2oc2cc(NCCCN3CCOCC3)ccc12,-127*
O=C(/C=C/c1ccccc1Cl)NNC(=O)c1cccs1,-83*
O=C1Nc2ccccc2S/C1=C\C(=O)N1CCCC1,-140*
Cc1ccc(-c2ocnc2C(=O)Nc2nc(C)cs2)cc1,-91*
CCCc1nn(C)c(C(=O)Nc2ccc3ccccc3c2)c1Cl,-204*
COc1cccc(NC(=O)CN(C)C(=O)C2CCN(C(=O)c3ccccc3C)CC2)c1,-97*
O=C(Nc1ccc2nc(-c3ccc(Br)o3)[nH]c2c1)c1cccs1,-112*
Cc1ccc(C(=O)O/N=C(\N)c2ccccn2)c(C)c1,106
O=S(=O)(c1ccc(N2CCCC2)cc1)C(F)(F)F,-149*
Cc1cc(NC(=O)c2cccs2)ncc1NC(=O)c1cccc(F)c1,-129*
Clc1ccccc1CN1CCN(/N=C/C=C\c2ccco2)CC1,-78*
C#CCN(C)CCCOc1ccc(Cl)cc1Cl,-79*
CCCCOc1ccc(C(=O)Nc2ccncc2)cc1,-123*
CC(C)c1ccc(/C=C2\SC(=O)N(CC(=O)NC3C=CS(=O)(=O)C3)C2=O)cc1 (stereo not drawn),-69*
CCSc1nc(-c2ccccc2)nc(C(Cl)Cl)n1,123
COc1cccc(-c2nnc(NC(=O)C3CCCCC3)o2)c1,-96*
COc1ccccc1OCCn1nnc2ccccc21,-101*
CCc1ccc(Nc2ncc3c(n2)CC(C)(C)CC3=O)cc1,-141*
CCOC(=O)c1ccc(COc2ccc(C(C)C)cc2)o1,-129*
Cc1sc(NC(=O)C2CCCCC2)c(C#N)c1-c1ccccc1,-237*
SMILES,aSyn UTR act
CC(/C=C/c1ccc2c(c1)OCO2)=N/NC(=O)CNc1ccc(C)cc1,-62*
Cc1noc(C)c1C(=O)Nc1nc2ccc(S(C)(=O)=O)cc2s1,-70*
COc1cccc(C(=O)Nc2nnc(C3CCCO3)s2)c1 (stereo not drawn),-99*
Cc1ccc(/C=N/NC(=O)c2cccs2)o1,-65*
CC1CCN(C(=O)c2ccc(-c3ccccc3Cl)o2)CC1,-104*
Nc1ccc(-c2nc3ccc(-c4nc5ccccc5o4)cc3[nH]2)cc1,-215*
COc1ccc(C(=O)Nc2nnc(C(F)(F)F)s2)cc1,-144*
Cn1cc([N+](=O)[O-])c(C(=O)Nc2sc3c(c2C#N)CCC3)n1,64
O=C1CCN(CCc2ccccc2)CCN1CCSc1ccccc1,-69*
Nc1ccc(C(=O)OCc2nc3c(ccc4ccccc43)[nH]2)cc1,-116*
O=C(CC(=O)c1ccccc1)Nc1cccnc1Cl,-119*
Fc1ccc(Cn2cccc2C2=NC(c3ccccc3)CO2)cc1 (stereo not drawn),-88*
